Bioassay records deposited in PubChem by several laboratories.
Shown are actives, neighbours in structure and some others; about 3.5% of the full set was active somewhere.
ATG4B inh: ATG4B protease inhibitors, primary screen, biochemical, fluorescence, uHTS. Cysteine protease ATG4B (Homo sapiens), Q9Y4P1. ATG4B cleavage of LC3-PLA2, NBD-HPC fluorescence, 1 h. inhibition, % at 8.33 µM. 340,000 tested, 0.51% active. AID 504462, 2011; in the data active = inhibition above about 40%
Target sequence (Q9Y4P1 whole entry, looked up): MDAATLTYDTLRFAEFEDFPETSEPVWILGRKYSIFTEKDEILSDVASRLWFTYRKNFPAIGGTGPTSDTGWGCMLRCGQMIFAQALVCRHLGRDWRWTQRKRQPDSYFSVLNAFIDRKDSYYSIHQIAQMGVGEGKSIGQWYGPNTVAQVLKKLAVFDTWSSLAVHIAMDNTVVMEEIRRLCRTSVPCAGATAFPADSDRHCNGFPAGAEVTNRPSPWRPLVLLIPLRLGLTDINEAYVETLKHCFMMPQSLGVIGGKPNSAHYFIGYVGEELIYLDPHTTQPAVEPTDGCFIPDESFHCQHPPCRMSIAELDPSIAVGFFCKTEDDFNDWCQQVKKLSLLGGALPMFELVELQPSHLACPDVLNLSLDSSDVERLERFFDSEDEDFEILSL
M1 antag: human M1 muscarinic receptor antagonists, primary screen, CHO-K1 cells, Fluo-8 calcium fluorescence, 1536-well. Muscarinic acetylcholine receptor M1 (Homo sapiens), P11229. CHO-K1 hM1, ACh EC80 antagonist. inhibition, % at 3 µM. 360,000 tested, 1.3% active. AID 588852, 2011;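 active = percent inhibition above its own plate's cutoff, namely the mean of that plate's compound wells plus 3 SD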;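 note: peak over basal fluorescence ratio during 140 s after agonist addition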
M1 ag: human M1 muscarinic receptor agonists, primary screen, Fluo-8 calcium fluorescence, CHO-K1 cells, HTS | Muscarinic acetylcholine receptor M1 (Homo sapiens), P11229 | 360,000 tested, 0.33% active | activation, % at 3 µM | CHO-K1 hM1, agonist mode; 0% DMSO, 100% acetylcholine EC100;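 active = activation above the run's mean compound activation plus 3 SD, cut at about 16% in these data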;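 note: peak over basal fluorescence ratio within a 140 s kinetic read after compound addition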
CHRM1 PAM: human M1 muscarinic receptor positive allosteric modulators, primary screen, CHO-K1 cells, Fluo-8 calcium fluorescence, 1536-well | CHO-K1 hM1, ACh EC20; 0% = ACh EC20, 100% = maximal ACh | activation, % at 3 µM | 360,000 tested, 0.088% active | AID 588819, 2011; in the data active = activation above about 19%, passing the limit was not always enough
Myeloid diff 2: induction of myeloid progenitor differentiation, primary screen, cell-based, flow cytometry, MLPCN library. calls only at 10 µM. 360,000 tested, 1% active. ER-HoxA9 myeloid progenitors, lysozyme-GFP differentiation;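 active = normalized GFP-positive differentiation at or above the plate's own cutoff, the solvent-only control mean plus 3 SD; inconclusive = no clear call, values can overlap the other calls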;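 note: cells exposed to compound for four days before flow analysis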
SKN-1 block: suppressors of acrylamide-induced Pgst-4::GFP reporter in worms, primary screen, SKN-1 inhibitor project, whole organism, uHTS, GFP/RFP fluorescence ratio, strain VP596 | inhibition, % at 21.8 µM | C. elegans VP596 Pgst-4::GFP/RFP ratio, 24 h | 360,000 tested, 0.49% active;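 active = interference check ratio from 0.5 to 1.5 plus GFP to RFP signal ratio inhibition reaching or exceeding a fixed threshold, cut at about 30% in these data, passing the limit was not always enough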
A number is an active result; 0 = inactive; ? = inconclusive; - = no result given; + = active, no number.

SMILES	ATG4B inh	M1 antag	M1 ag	CHRM1 PAM	Myeloid diff 2	SKN-1 block
COc1cc2c(cc1NC(=O)CN1CCN(S(=O)(=O)c3ccc(C)cc3)CC1)oc1ccccc12	0	0	0	22.9	0	0
COc1cc(C(=O)ONC(=O)c2ccc(OC(F)F)cc2)cc(OC)c1OC	0	0	0	0	0	0
O=C(/C=C/c1ccc2c(c1)S(=O)(=O)N(Cc1ccccc1)[C@H]2CC(=O)N1CCOCC1)N1CCOCC1	0	0	0	0	0	0
COCCCNc1nc2ccccc2nc1NS(=O)(=O)c1cccc(Cl)c1	0	0	0	0	0	0
COc1cccc2c1OC1(C)CC2NC(=O)N1c1cccc(C(=O)Nc2ccc3c(c2)OCCO3)c1 (stereo not given)	0	28	0	0	0	0
COCCNC(=O)NC(=O)CSc1nc(C)c(C)c(C)n1	0	0	0	0	+	0
Nc1c(C(=O)NCc2ccccc2)nnn1Cc1ccc(F)cc1	0	0	20	0	0	0
O=C(NCC1CCCCC1)c1[nH]c(C(F)(F)F)nc1-c1ccccc1	-	0	0	0	0	0
CC1OC(CC(=O)O)CC2=C1C(=O)c1c(O)cccc1C2=O (stereo not given)	0	46	0	0	-	0
Cc1ccccc1Nc1nnc(SCc2cc([N+](=O)[O-])cc3c2OCOC3)s1	0	41	0	0	0	0
O=S(=O)(c1cccs1)N1CCN(CC(O)COc2cc(Cl)ccc2Cl)CC1 (stereo not given)	0	23	0	0	0	0
O=c1c2cc([N+](=O)[O-])ccc2nc2n1CCCC2	0	0	0	0	0	0
CCC(=O)c1ccc(OCC(=O)Nc2cccc(S(=O)(=O)N3CCCCCC3)c2)cc1	0	47	0	0	0	0
COc1ccc(NC(=O)Cn2nnc(-c3ccccc3NC(=O)c3ccco3)n2)cc1	0	0	0	0	+	0
COc1cc(NC(=S)N2CCN(C/C=C/c3ccccc3)CC2)cc(OC)c1	0	0	0	0	+	0
COc1ccc(-c2nn(-c3ccccc3)cc2C(=O)NC(=S)N2CCOCC2)cc1OC	0	0	0	0	0	0
O=C(/C=C/c1ccc2ccccc2n1)c1cc(Br)ccc1O	0	0	0	0	+	0
C=CCOc1cccc(C(=O)N2CCC(CCC(=O)NC3CC3)CC2)c1	0	0	0	0	0	0
CC(C)CN1Cc2ccccc2Oc2cc(Br)ccc2S1(=O)=O	0	0	29.4	0	0	0
Cn1cc(CNC(=O)c2cc(COc3ccc4c(c3)CCCC4)on2)cn1	0	0	0	0	0	0
Cc1cc(C)n2nc(SCCOc3ccc(F)cc3)nc2n1	0	0	0	0	+	0
CC(=O)NCCC(=O)N1CCCC(N(C)CCc2ccccc2)C1 (stereo not given)	0	44.8	0	0	0	0
CC(C)(O)C#Cc1ccc(CNC[C@H]2O[C@@H](n3cnc(C(N)=O)n3)[C@H](O)[C@@H]2O)s1	0	0	0	0	0	0
CC1CCN(S(=O)(=O)c2ccc(NC(=O)CN3CCCC3)cc2)CC1	0	0	0	0	0	0
CCOC(=O)C1=CCN(S(=O)(=O)c2ccc(Br)cc2)C1c1ccc(C)cc1 (stereo not given)	-	0	0	0	0	0
SMILES	ATG4B inh	M1 antag	M1 ag	CHRM1 PAM	Myeloid diff 2	SKN-1 block
CSc1ccc(C=NNc2ccc(S(=O)(=O)Nc3ccccc3C(=O)O)cc2[N+](=O)[O-])cc1	0	0	0	0	+	0
COc1ccccc1N1C(=O)N(C(C)=O)C2C1Nc1ccccc1N2C (stereo not given)	0	0	0	0	+	0
CCOC(=O)c1c(C)nc2sc(C(=O)Nc3ccccc3)c(N)c2c1-c1ccc(OC)cc1	0	0	0	0	+	0
CCCCCCCC(=O)O	0	0	0	0	0	0
CC(=O)Nc1ccc(SCCC2CCCCN2C)cc1 (stereo not given)	0	25.4	0	0	0	0
COc1ccc(NC(=O)CNc2ccc(OC)c(S(=O)(=O)N3CCOCC3)c2)cc1	-	0	0	0	0	0
CCOc1ccc(NC(=O)CCNS(=O)(=O)c2ccc3c(c2)c(=O)n(C)c(=O)n3C)cc1	0	0	0	0	0	0
N#Cc1ccc(CN2CCN(C(=O)c3cc(C4CC4)nn3-c3ccccc3)CC2)cc1	0	0	0	0	0	38.0
N=C1c2ccccc2CN1c1ccc(S(=O)(=O)N2CCCCC2)cc1	0	73.6	0	0	+	0
CCN(CC(=O)Nc1ccc(NC(C)=O)cc1)CC(=O)Nc1cc(C)on1	0	0	0	0	0	0
CCOC(=O)Cc1csc(NC(=O)CSc2ncnc3c2cnn3-c2ccccc2Cl)n1	0	28	0	0	0	0
c1ccc2c(c1)OCCOCCOc1ccccc1OCCOCCO2	0	0	0	0	0	0
COc1ccc(Nc2cc(C)c3cc([N+](=O)[O-])ccc3n2)cc1	0	0	0	0	0	0
COC(=O)[C@H]1C[C@H](OC(=O)NCc2ccccc2F)[C@@]2(O)CN(S(=O)(=O)c3ccc(C)cc3)CC2[C@H]1C(=O)OC (stereo not given in full)	-	0	0	0	0	0
COc1ccc(NC(=O)C2C(c3ccc4c(c3)OCO4)=Nc3ccccc3N2C(C)=O)cc1 (stereo not given)	-	-	-	-	0	0
Cc1ccc(S/C=C\C(=O)c2ccccc2)cc1	0	0	0	0	-	42
COc1cccc(NC(=O)C(=O)N2CCOCC2)c1	0	0	0	0	+	0
CCOC(=O)C1CCCN(C(=O)c2cccc(S(=O)(=O)N3CCCC3)c2)C1 (stereo not given)	0	0	0	0	0	0
CCOc1ccc(/C=C2\CCCc3c2nc2ccccc2c3C(=O)O)cc1OC	-	0	52.7	0	0	0
COc1ccccc1CC(=O)Nc1ccc(S(=O)(=O)N2CCOCC2)cc1	0	0	0	0	0	0
C=CC[C@@H](CC(=O)N(CCO)Cc1ccccc1)C(=O)N[C@@H](COC(=O)[C@@H](CC=C)Cc1ccc(F)cc1)Cc1c[nH]c2ccccc12	0	0	0	0	0	0
CC(C)Cc1ccc(C(=O)Nc2ccc(Cc3ccncc3)cc2)o1	0	0	0	0	0	0
